We go through 10 compounds from PubChem BioAssay (EPA / NIEHS).

Each structure is given as a SMILES string. Records with an inconclusive call do not appear. A structure can be active in one record and inactive in another. The source made the active and inactive calls. Rule for the calls, unless noted: active = hit-call score of the fitted dose curve at least 0.9, where 1 is the maximum; inactive = score below 0.9.

Read-out in experiment [1]: Collagen III, COL3A1 (gene 1281)
The experiment can be described thus: BSK_MyoF_CollagenIII: BioMAP Diversity Plus: MyoF Assay for Collagen III Biomarker Activity (AID 2284239). The note with it: primary human lung fibroblasts. In a few lines:
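Multiplexed cell assay in lung fibroblasts, harvested at 24 h post-dose. Collagen III detected by ELISA, with positive-direction fitting relative to DMSO vehicle.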

Read-out in experiment [2]: Interleukin 17F (IL17F), IL17F (gene 112744)
The experiment is described as follows: BSK_BT_xIL17F: BioMAP Diversity Plus: BT Assay for Interleukin 17F (IL17F) Biomarker Activity (AID 2284243). The note with it: primary human B cells with PBMC. In a few lines: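 Luminex readout of IL-17F secretion, 24 h; cells: human B cells with PBMC; positive-direction analysis, DMSO control.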

Read-out in experiment [3]: Actin alpha 1 (ACTA1), ACTA1 (gene 58)
The experiment can be described thus: BSK_MyoF_ACTA1: BioMAP Diversity Plus: MyoF Assay for Actin alpha 1 (ACTA1) Biomarker Activity (AID 2284244). The note with it: primary human lung fibroblasts. The method, boiled down:
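alpha-SMA levels read by ELISA against DMSO baseline, 24 h post-dose, in primary human lung fibroblasts. Parallel cultures stained with 0.1% SRB after 10% TCA fixation (560 nm) to flag overt cytotoxicity.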

Read-out in experiment [4]: Interleukin 2 (IL2), IL2 (gene 3558)
The experiment is described as follows: BSK_BT_xIL2: BioMAP Diversity Plus: BT Assay for Interleukin 2 (IL2) Biomarker Activity (AID 2284245). The note with it: primary human B cells with PBMC. In a few lines:
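Secreted IL-2 was read by Luminex xMAP from B cells co-cultured with PBMC (human primary) 24 h post-dosing; activity was analysed as gain of signal relative to DMSO vehicle.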

Read-out in experiment [5]: Collagen IV, COL4A1 (gene 1282)
The experiment is described as follows: BSK_MyoF_CollagenIV: BioMAP Diversity Plus: MyoF Assay for Collagen IV Biomarker Activity (AID 2284247). The note with it: primary human lung fibroblasts. In a few lines:
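Collagen IV quantified by ELISA in human lung fibroblast cultures 24 h after chemical treatment, with DMSO as baseline. Parallel SRB staining (0.1% SRB after TCA fixation, 560 nm) flags overt cytotoxicity.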

Read-out in experiment [6]: Plasminogen activator inhibitor-1 (PAI1), SERPINE1 (gene 5054)
The experiment is described as follows: BSK_MyoF_PAI1: BioMAP Diversity Plus: MyoF Assay for Plasminogen activator inhibitor-1 (PAI1) Biomarker Activity (AID 2284256).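 For outcome: PAI-1 protein level measured by ELISA in fibroblast cultures; PAI-1 read 24 h after compound addition.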 The note with it: primary human lung fibroblasts. In a few lines: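 In this multiplexed primary-cell system, fibroblasts from human lung received compound for 24 h before ELISA detection of PAI-1; overt toxicity was checked by SRB (0.1%, TCA-fixed, 560 nm) in parallel wells.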

Read-out in experiment [7]: Interleukin-8 (IL8), CXCL8 (gene 3576)
The experiment is described as follows: BSK_MyoF_IL8: BioMAP Diversity Plus: MyoF Assay for Interleukin-8 (IL8) Biomarker Activity (AID 2284261). The note with it: primary human lung fibroblasts. In a few lines: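 DMSO-normalised, upward-fitted IL-8 ELISA signal; human lung fibroblasts, 24 h chemical treatment.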

Read-out in experiment [8]: Collagen I, COL1A1 (gene 1277)
The experiment can be described thus: BSK_hDFCGF_CollagenI: BioMAP Diversity Plus: hDFCGF Assay for Collagen I Biomarker Activity (AID 2284250). The note with it: primary human foreskin fibroblasts. In a few lines: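 Collagen I quantified by ELISA 24 h after chemical dosing of human dermal fibroblast primary cells, with parallel SRB staining (0.1%, TCA-fixed, 560 nm) for overt cytotoxicity.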

Read-out in experiment [9]: Interferon-inducible T-cell alpha chemoattractant (ITAC), CXCL11 (gene 6373)
The experiment is described as follows: BSK_hDFCGF_ITAC: BioMAP Diversity Plus: hDFCGF Assay for Interferon-inducible T-cell alpha chemoattractant (ITAC) Biomarker Activity (AID 2284251). The note with it: primary human foreskin fibroblasts. In a few lines: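 Measured by ELISA, the chemokine level serves as the endpoint in human skin fibroblast primary cultures 24 h after compound addition. Increases relative to DMSO-treated wells define activity.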

Read-out in experiment [10]: Plasminogen activator inhibitor-1 (PAI1), SERPINE1 (gene 5054)
The experiment is described as follows: BSK_KF3CT_PAI1: BioMAP Diversity Plus: KF3CT Assay for Plasminogen activator inhibitor-1 (PAI1) Biomarker Activity (AID 2284252). The note with it: primary human keratinocytes with fibroblasts. The method, boiled down:
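PAI-1 levels quantified by ELISA after 24 h compound exposure of primary human skin keratinocytes co-cultured with fibroblasts. Activity is the gain relative to DMSO; cytotoxicity tracked in parallel cultures via SRB staining.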

Read-out in experiment [11]: Interleukin-8 (IL8), CXCL8 (gene 3576)
The experiment is described as follows: BSK_KF3CT_IL8: BioMAP Diversity Plus: KF3CT Assay for Interleukin-8 (IL8) Biomarker Activity (AID 2284254). The note with it: primary human keratinocytes with fibroblasts. In a few lines:
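Using parallel SRB-stained cultures to flag overt toxicity, the study quantified IL-8 by ELISA in human keratinocyte–foreskin fibroblast co-cultures 24 h after dosing, with DMSO as negative control and baseline.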

The nature of experiment [12]: UKN4_HCS_LUHMES_cell_viability: Viability Assessment in the University of Konstanz (UKN) Leist Lab Neurite Outgrowth Assay in human LUHMES cells (UKN4) (AID 2284232). The method, boiled down:
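Viability was read by high-content imaging of calcein-AM/H-33342-stained cells after 24 h toxicant exposure, staining included. Cells: human LUHMES on day 2 of dopaminergic differentiation, dosed shortly after attachment; DMSO baseline, bidirectional curve fitting.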

A short description of experiment [13]: UKN2_HCS_IMR90_cell_viability: Viability Assessment in the University of Konstanz (UKN) Leist Lab Neural Crest Cell Migration Assay in human induced IMR90 Pluripotent Stem Cells (UKN2) (AID 2284233).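 Note: cells exposed to compound for 24 h after a 24 h migration phase.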 In a few lines:
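Viability read as calcein-AM fluorescence by high-content imaging, Hoechst co-stain, 30 min. Human iPSC (IMR90) neural crest cells had migrated 24 h into stopper-defined gaps before 24 h chemical exposure. Fitted bidirectionally relative to DMSO.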

Experiment [14] is described as follows: CCTE_Mundy_HCI_Cortical_NOG_NeuronCount: CCTE's Neurite Outgrowth Assay in rat cortical cells for Neuron Count, Mundy Lab (AID 2284236; active = hit-call score of the fitted dose curve at least 0.9, where 1 is the maximum;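 note: neurons counted by imaging betaIII-tubulin and Hoechst stained cortical cells; cells exposed to compound for about 48 hours before fixation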). The method, boiled down:
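Read-out: neuron number by high-content imaging of betaIII-tubulin (Alexa Fluor-488) and Hoechst-labelled rat primary cortical cells.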

Experiment [15] can be described thus: CCTE_Mundy_HCI_Cortical_NOG_BPCount: CCTE's Neurite Outgrowth Assay in rat cortical cells for Branch Point Count, Mundy Lab (AID 2284237). The method, boiled down: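 Measured 50.33 h after dosing, this morphology endpoint uses rat primary cortical cultures labelled for betaIII-tubulin. Branch points are quantified by high-content imaging, with DMSO as negative control and baseline.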

The nature of experiment [16]: CCTE_Mundy_HCI_hNP1_Casp3_7: CCTE's Caspase-Glo 3/7 Assay in human neuroprogenitor cells for Apoptosis, Mundy Lab (AID 2284240). In a few lines:
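Luminescent caspase-3/7 readout, 26.5 h post-dose, in human neural progenitor cells from WA09 embryonic stem cells. Cells grew 40–44 h at 37 °C, 5% CO2 before chemical addition. Activity analysed as signal increase over DMSO baseline.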

Experiment [17] is described as follows: CCTE_Mundy_HCI_hNP1_CellTiter: CCTE's Cell Titer-Glo 2 Assay in human neuroprogenitor cells for Viability, Mundy Lab (AID 2284241; active = hit-call score of the fitted dose curve at least 0.9, where 1 is the maximum;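 for AC50: a hit is a drop in ATP luminescence versus DMSO meaning reduced viability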). In a few lines:
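Viability read as luminescent ATP content (CellTiter-Glo, 30 min room temperature) twenty-four hours after dosing, relative to DMSO. Cells: WA09-derived hNP1 neuroprogenitors on poly-L-ornithine/laminin, plated 40 to 44 hours before chemical.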

A short description of experiment [18]: CCTE_Mundy_HCI_Cortical_Synap_Neur_Matur_NeuronCount: CCTE's Synaptogenesis and Neurite Maturation Assay in rat cortical cells for Neuron Count, Mundy Lab (AID 2284242; active = hit-call score of the fitted dose curve at least 0.9, where 1 is the maximum). The method, boiled down:
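Neuron counts come from automated high-content imaging of Hoechst nuclei and MAP2/synaptophysin immunostaining at DIV 12, with loss of signal judged against DMSO. Cultures of rat cortical cells had glial growth arrested by AraC at DIV 5; chemical exposure began DIV 7.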

Regarding `C/C=C\C/C=C/CCCCCCCCOC(C)=O`, the outcome in experiment [1], in [5] and in experiment [7] was inactive. In addition, the AC50 (as a rule, the midpoint of the concentration-response curve, whichever way the signal moves) in experiment [2] is 25.5 µM (active); in [3] it was 31.9 µM (active); in [4] it was 31.6 µM (active); in [6], 20 µM (active).
Take `O=C(c1ccc(O)cc1)c1ccc(O)cc1O`: the result in [8], in experiment [9], in experiment [10] and in experiment [11] was inactive.
On to `Nc1ncn([C@@H]2O[C@H](CO)[C@@H](O)[C@H]2O)c(=O)n1`, for which the AC50 in experiment [12] is 16.5 µM (active); in experiment [13] it was 6.91 µM (active); in experiment [16] it was 5.45 µM (active); in experiment [17], 2.78 µM (active). Moreover, the call in experiment [13], in [14], in experiment [15], in experiment [17] and in experiment [18] was inactive.
With `O=C(Nc1ccccc1SSc1ccccc1NC(=O)c1ccccc1)c1ccccc1`, the outcome in experiment [1], in experiment [3], in experiment [5], in [6] and in [7] was inactive. In addition, the AC50 in experiment [2] was 9.15 µM (active).
On to `O=C1CCCN1CCO`, for which the outcome in experiment [8], in experiment [9], in [10] and in experiment [11] was inactive.
Consider `C=C[Si](OC(C)=O)(OC(C)=O)OC(C)=O`, for which the result in [8], in experiment [9], in experiment [10] and in experiment [11] was inactive.
`c1ccc2c(c1)ccc1ncccc12`: the result in experiment [1], in experiment [3], in [4], in experiment [5], in [6] and in experiment [7] was inactive. Also, the AC50 in experiment [2] was 20 µM (active).
For `N#[N+]c1ccc2c(S(=O)(=O)[O-])cccc2c1O`, the outcome in [1], in experiment [2], in experiment [3], in experiment [4], in [5] and in experiment [6] was inactive. Also, in experiment [7], the result was inactive.
As to `CCCCCCCCc1ccc(Nc2ccc(CCCCCCCC)cc2)cc1`, the outcome in experiment [1], in experiment [2], in experiment [3], in experiment [4], in experiment [5] and in [6] was inactive. For the same compound, in experiment [7], the result was inactive.
For the compound `CCCCNc1ccc(NCCCC)c2c1C(=O)c1ccccc1C2=O`, the outcome in experiment [1], in experiment [2], in [3], in experiment [4], in [5] and in [6] was inactive. Moreover, the result in experiment [7] was inactive.
